Holding throughout (test): NCI-60 one-dose screen, 48 h (100 = growth as untreated, 0 = no growth, -100 = all killed)
Holding throughout (details): 10 µM unless noted

Experiment [1] concerns SR leukemia.
Experiment [2] concerns RPMI-8226 leukemia.
The subject of experiment [3] is OVCAR-8 ovarian.
Experiment [4] has as its system OVCAR-5 ovarian.
Experiment [5] concerns OVCAR-4 ovarian.
For experiment [6], the system named is SK-OV-3 ovarian.
The subject of experiment [7] is OVCAR-3 ovarian.
Experiment [8] concerns NCI/ADR-RES ovarian.
The subject of experiment [9] is T-47D breast.
For experiment [10], the system named is BT-549 breast.
Experiment [11] concerns MDA-MB-435 melanoma.
The test system of experiment [12] is MCF7 breast.
The test system of experiment [13] is HCT-116 colon.
The subject of experiment [14] is HCC-2998 colon.
Experiment [15] deals with KM12 colon.
The subject of experiment [16] is HS 578T breast.
The test system of experiment [17] is SW-620 colon.

This is part of a sample that, as a whole, favours compounds with a hit. Of some 83,000 tested, about 20% had one in any assay.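 How to read the values: 0–100, growth inhibition (40 = 60% inhibited); 0, no net growth; -100 to 0, cell death (-40 = 40% of starting cells died; -100 = all dead).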 A number with no mark means an inactive call. Activity calls are given as the source filed them. How the source made its calls: active means growth percent below 10; inactive means the rest.

With `C[C@]12C=CC(=O)C=C1[C@@H](F)C[C@@H]1[C@@H]2[C@@H](O)C[C@@]2(C)[C@H]1CC[C@]2(O)C(=O)CO`, the growth in [1] is 106%; in experiment [2], 72.7%; in experiment [3] it was 83.9%; in experiment [4], 77.2%; in [5], 106%; in experiment [6], 71.3%. Besides, the growth is 96.3% in experiment [7]; 91.5% in experiment [8]; 99.4% in experiment [9]; 78.5% in experiment [10]; 103% in experiment [11]; 87.4% in experiment [12]. The growth in experiment [13] was 105%; in experiment [14], 105%; in [15], 100%.
For `CCCCCCCCC1OC1CCCCCCCC(=O)O` (configuration not stated), the growth in experiment [1] was 101%; in [2], 98.4%; in [3], 101%; in experiment [4], 108%; in experiment [5] it was 115%; in experiment [6], 95.3%. The growth in experiment [7] was 108%; in experiment [16], 98.6%; in experiment [8] it was 104%; in [9] it was 99%; in experiment [10] it was 128%; in experiment [11] it was 107%. The growth was 101% in experiment [12], 101% in experiment [13], 107% in experiment [14] and 104% in experiment [15].
Take `COC(=O)c1ccc2[nH]c(O)c(C(=Nc3ccc(N(C)C(=O)CN4CCN(C)CC4)cc3)c3cccc(OC)c3)c2c1`: the growth in [1] was -3.85% (active); in [2] it was 4.7% (active); in experiment [3], 23.7%; in experiment [4], 33.8%; in experiment [5], 25.4%; in experiment [6] it was -0.652% (active). For the same compound, the growth is 10.5% in [7]; 6.7% (active) in [16]; 99.5% in [8]; 11.2% in [10]; 31.8% in experiment [11]; 2.03% (active) in [17]. Besides, the growth is 6.86% (active) in [12], -5.68% (active) in experiment [13], 20.3% in experiment [14] and 4.88% (active) in experiment [15].
Turning to `COc1cc(OC)c(NC(=O)n2ncc3cc(Nc4ncnc5ccccc45)ccc32)cc1Cl`, the growth is 89.6% in experiment [1]; 101% in experiment [2]; 110% in [3]; 74.2% in [4]; 99.8% in [5]; 110% in [6]. Further, the growth in experiment [7] was 91.3%; in experiment [16] it was 112%; in experiment [8], 97.3%; in [9], 97.3%; in experiment [10], 78.1%; in experiment [11], 105%. For the same compound, the growth is 116% in experiment [17]; 98.1% in experiment [12]; 101% in experiment [13]; 89.7% in experiment [14]; 104% in [15].
On to `CCC(C)(C)c1ccc(OCCCCCCN2CCN(c3ccc(C)c(Cl)c3)CC2)cc1`, for which the growth in experiment [1] is 71.8%; in experiment [2], 59.7%; in experiment [3] it was 98.7%; in experiment [4], 97.6%; in [5], 74.5%; in experiment [6], 98%. Moreover, the growth in experiment [7] was 58.3%; in [8], 85%; in experiment [9], 66.1%; in experiment [10], 79.5%; in experiment [11], 97.3%; in experiment [12], 88.4%. For the same compound, the growth was 62.3% in experiment [13], 83.5% in experiment [14] and 79.3% in [15].
Take `COc1ccc(/C=C2\CCCC3=C2N=C2SC=NN2C3c2ccc(OC)c(OC)c2)cc1OC` (configuration not stated): the growth in experiment [1] was 34.3%; in experiment [2] it was -14.8% (active); in experiment [3] it was 9.01% (active); in experiment [4] it was 59.7%; in experiment [5], 49.1%; in [6] it was 81.9%. Further, the growth in experiment [7] was 37.8%; in experiment [16], 86.4%; in experiment [8], 21.4%; in experiment [9], 52.5%; in experiment [10] it was 38.5%; in experiment [11] it was 18.2%. Also, the growth in experiment [17] is 29.7%; in experiment [12], 22.6%; in experiment [13], 8.93% (active); in experiment [14] it was 57.1%; in experiment [15], 28.2%.
For `COCn1c(C(=O)OC)cc2oc(/C=C3/SC(=S)N(N)C3=O)cc21`, the growth in experiment [1] was 45.7%; in [2] it was 79.2%; in experiment [3] it was 98%; in experiment [4], 108%; in experiment [5], 97.2%; in [6] it was 89.6%. Further, the growth is 81.1% in experiment [7]; 55.8% in experiment [16]; 112% in experiment [8]; 94.4% in experiment [9]; 80.8% in [10]; 94.9% in experiment [11]. Also, the growth is 97.6% in experiment [17]; 97% in [12]; 93.8% in experiment [13]; 102% in [14]; 92.3% in [15].
In the case of `CCCCCCCCCCCCCCCCNC(=O)Nc1ccc(C)c(NC(=O)NCCCCCCCCCCCCCCCC)c1`, the growth is 104% in experiment [1]; 99.2% in experiment [2]; 105% in experiment [3]; 109% in experiment [4]; 108% in [5]; 105% in experiment [6]. Besides, the growth in experiment [7] was 109%; in [16], 95.1%; in experiment [8] it was 112%; in experiment [9], 104%; in experiment [10] it was 104%; in experiment [11], 105%. The growth in experiment [17] was 107%; in experiment [12], 101%; in experiment [13], 117%; in experiment [14] it was 110%; in experiment [15], 113%.
As for `NNC(=S)N1N=C(c2cc3ccccc3o2)CC1c1c[nH]c2ccccc12` (configuration not stated), the growth in [1] is 27.2%; in [2] it was 28%; in [3], 38.8%; in experiment [4], 80.4%; in experiment [5] it was 28.6%; in experiment [6], 86.2%. Further, the growth in experiment [7] is 20%; in [16], 63.8%; in experiment [8], 30.7%; in experiment [9], 40.3%; in experiment [10], 32.2%; in experiment [11], 57.8%. Moreover, the growth in [17] was 43.8%; in experiment [12], 20.7%; in experiment [13], 23.8%; in experiment [14], 52%; in [15], 37.4%.

(Values after PubChem BioAssay (NCI).)
